Results taken from PubChem BioAssay AID492973 (The Scripps Research Institute Molecular Screening Center, 2010).
Active and inactive are the calls of the source.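 How the source made its calls: active means inhibition above 50% of the enzyme in parasite cell lysate; inactive means the rest.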

Assay: malaria lysate leucine aminopeptidase inhibition – cell lysate, fluorescence, Plasmodium falciparum lysate, powder samples, late-stage follow-up (AID 492973)
Settings: P. falciparum cell lysate, H-Leu-NHMec fluorescence; at 5 µM; active compounds read high
With `COC(=O)c1c(NC(=O)[C@H]2CC=CC[C@H]2C(=O)O)sc(C)c1C` the inhibition was 31% (inactive). For `CCOc1ccc(NC(=O)Nc2ccc3nccnc3c2)cc1`, the inhibition was 25% (inactive). In the case of `O=C(Nc1ccc(Cl)cc1)Nc1cccc(C(=O)O)c1`, the inhibition is reported as 65% (active). In the case of `Cc1ccc(-n2c(C)cc(C(=O)COC(=O)c3ccc[nH]c3=O)c2C)cc1C`, the inhibition is reported as 54% (active). For `CCOC(=O)c1c(-c2cccc(C)c2)csc1NC(=O)[C@H]1CC=CC[C@H]1C(=O)O`, the inhibition was 26% (inactive). For `Cc1ccc(-c2c(C)sc(NC(=O)[C@@H]3C4CCC(O4)[C@@H]3C(=O)O)c2C(=O)OC(C)C)cc1` (stereo not given in full), the inhibition was 23% (inactive). In the case of `CCOc1cccc(-c2cc(=O)[nH][nH]2)c1`, the inhibition is reported as 43% (inactive). In the case of `COc1cc(NC(=O)CSc2nc3ccccc3cc2C)c(C(=O)O)cc1OC`, the inhibition is reported as 67% (active). For `COC(=O)c1c(-c2cc(C)ccc2C)csc1NC(=O)[C@@H]1CC=CC[C@@H]1C(=O)O`, the inhibition was 64% (active). For `COc1cc(NC(=O)CSc2nnc3c(C)cc4cc(C)cc(C)c4n23)c(C(=O)O)cc1OC`, the inhibition was 55% (active). For `COc1ccc(-c2cc(=O)[nH][nH]2)cc1OC`, the inhibition was 8% (inactive). In the case of `O=c1cc(-c2ccc(Cl)c(Cl)c2)[nH][nH]1`, the inhibition is reported as 13% (inactive). With `COC(=O)c1cccc(NC(=O)CSc2nc(C)cc(=O)[nH]2)c1` the inhibition was 26% (inactive). In the case of `O=C(Nc1cc(Cl)ccc1Cl)[C@H]1CC=CC[C@H]1C(=O)O`, the inhibition is reported as 9% (inactive). With `CCc1cc2ccc(C)cc2nc1SCC(=O)Nc1cc(OC)c(OC)cc1C(=O)O` the inhibition was 69% (active). With `S=c1nc(-c2cccc(Cl)c2)[nH][nH]1` the inhibition was 22% (inactive). For `CCN(CC)c1ccc(NC(=O)CSc2nc(C)cc(=O)[nH]2)cc1`, the inhibition was 52% (active). In the case of `COc1ccc(C(C)(C)C)cc1NC(=O)[C@H]1CC=CC[C@H]1C(=O)O`, the inhibition is reported as 40% (inactive). For `CCc1cc2ccccc2nc1SCC(=O)Nc1cc(OC)c(OC)cc1C(=O)O`, the inhibition was 68% (active). With `CC(C)c1ccc(NC(=O)[C@H]2CCCC[C@H]2C(=O)O)cc1` the inhibition was 27% (inactive). With `COC(=O)c1c(-c2ccco2)csc1NC(=O)[C@H]1CC=CC[C@H]1C(=O)O` the inhibition was 51% (active). For `COc1ccc2nc(SCC(=O)Nc3cc(OC)c(OC)cc3C(=O)O)c(C)cc2c1`, the inhibition was 66% (active). In the case of `CCc1cc2cc(OC)ccc2nc1SCC(=O)Nc1cc(OC)c(OC)cc1C(=O)O`, the inhibition is reported as 68% (active). In the case of `COc1ccc(-c2cc(=O)[nH][nH]2)cc1`, the inhibition is reported as 22% (inactive). For `S=c1nc(-c2ccccc2Br)[nH][nH]1`, the inhibition was 26% (inactive).
